Screening data from PubChem BioAssay.
LGR2 antag: Drosophila LGR2 receptor signaling inhibition; inhibition, % at 9.99 µM; hit rate 0.35% among 380,000; AID 720647; HEK293 LGR2, CRE-luciferase, bursicon-stimulated, 4 h;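 active = drop in luminescence signal, shown as inhibition above about 50% in the replicate tests, limit read from the data, passing the limit was not always enough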;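 note: agonist challenge used bursicon conditioned medium at about half maximal strength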
KKLEB cytotox: reduces viability of KKLEB cystic fibrosis airway cells; activity change (cytotoxicity), % at 5 µM; AID 602141; KKLEB CF airway cells viability, ATPlite luminescence, overnight; active compounds read low; cells stimulated with P. aeruginosa culture filtrate; hit rate 0.36% among 360,000;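 active = corrected activity change at or below -50% at 5 µM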
Peg3 prom inh: inhibitors of Peg3 promoter. hit rate 1.7% among 360,000. HeLa PEG-Prom luciferase reporter, luminescence, overnight. inhibition, % at 20 µM. AID 588405;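 active = inhibition of at least 50% at 20 µM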
Mdm2 MdmX PPI: inhibitors of human Mdm2/MdmX interaction | O15151+Q00987 | SaOS-2 split-luciferase Mdm2/MdmX complementation, luminescence | inhibition, % at 8 µM | hit rate 3% among 330,000;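 active = inhibition of at least 50% at 8 µM in the primary screen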
Target sequence (O15151 whole entry, looked up): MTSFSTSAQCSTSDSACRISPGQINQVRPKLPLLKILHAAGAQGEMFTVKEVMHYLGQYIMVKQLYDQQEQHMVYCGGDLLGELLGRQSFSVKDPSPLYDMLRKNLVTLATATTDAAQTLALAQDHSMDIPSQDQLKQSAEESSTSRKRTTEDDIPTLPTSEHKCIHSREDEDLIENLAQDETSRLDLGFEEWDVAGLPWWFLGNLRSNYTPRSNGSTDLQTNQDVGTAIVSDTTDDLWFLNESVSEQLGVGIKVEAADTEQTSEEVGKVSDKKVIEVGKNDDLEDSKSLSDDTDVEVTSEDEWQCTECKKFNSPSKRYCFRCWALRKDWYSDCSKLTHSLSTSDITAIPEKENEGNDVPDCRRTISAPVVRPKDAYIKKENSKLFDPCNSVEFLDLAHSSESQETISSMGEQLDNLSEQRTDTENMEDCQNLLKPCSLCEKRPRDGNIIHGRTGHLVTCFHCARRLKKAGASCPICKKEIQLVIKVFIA
Target sequence (Q00987 whole entry, looked up): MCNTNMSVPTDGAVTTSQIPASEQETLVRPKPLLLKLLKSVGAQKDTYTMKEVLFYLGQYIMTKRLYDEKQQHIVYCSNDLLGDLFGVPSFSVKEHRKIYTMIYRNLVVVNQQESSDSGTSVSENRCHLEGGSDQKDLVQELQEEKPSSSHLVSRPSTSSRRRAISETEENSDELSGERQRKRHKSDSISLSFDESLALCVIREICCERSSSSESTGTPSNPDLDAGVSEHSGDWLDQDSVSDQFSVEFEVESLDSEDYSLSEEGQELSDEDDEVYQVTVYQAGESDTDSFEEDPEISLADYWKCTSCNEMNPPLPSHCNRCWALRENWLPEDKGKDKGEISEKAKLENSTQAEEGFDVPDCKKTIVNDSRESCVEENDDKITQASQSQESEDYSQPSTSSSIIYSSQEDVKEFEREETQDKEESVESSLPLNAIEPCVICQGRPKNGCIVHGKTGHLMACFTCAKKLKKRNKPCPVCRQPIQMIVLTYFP
HSP90 inh: HSP90 refolding inhibition in rabbit reticulocyte lysate | AID 1789 | inhibition, % at 5.6 µM | luciferase refolding luminescence, 3 h | hit rate 0.91% among 290,000;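 active = inhibition above the screen-wide mean plus 3 SD, computed separately per campaign, cut at about 16% in these data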;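 note: inhibitors lower the luminescence because luciferase stays unfolded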
CF NFkB inh: blocks PAF-induced NF-kB reporter in cystic fibrosis cells; hit rate 0.86% among 360,000; KKLEB NF-kB-GFP reporter, GFP fluorescence overnight; AID 588850; inhibition, % at 5 µM;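 active = at least 50% inhibition at 5 µM, scaled per plate between neutral and stimulator controls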;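 note: PAF is a Pseudomonas aeruginosa culture filtrate used as stimulus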
Mdm2 MdmX conf: human Mdm2/MdmX binding inhibition, confirmed; shares compounds with Mdm2 MdmX PPI; AID 489028; hit rate 55% among 10,000; inhibition, % at 8 µM; luminescent assay; in the data active = inhibition above about 40%
Full FLuc ctr: full-length luciferase inhibition in Mdm2/MdmX counter-screen | AID 504607 | inhibition, % at 8 µM | shares compounds with Mdm2 MdmX PPI | SaOS-2 full-length luciferase counterscreen, luminescence | hit rate 77% among 6,200;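 active = mean inhibition at 8 µM reaching about 37%, which flags the compound as non-specific, limit read from the data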;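 note: p53-null SaOS-2 cells with luciferase driven by a doxycycline-inducible promoter; compound on cells about two nights before reading with doxycycline added after day one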
Numbers stand for hits; - = inactive; ? = inconclusive; . = no result given. A selection: hits, their analogues and other compounds. The true share with any hit is near 3.6%.

SMILES	LGR2 antag	KKLEB cytotox	Peg3 prom inh	Mdm2 MdmX PPI	HSP90 inh	CF NFkB inh	Mdm2 MdmX conf	Full FLuc ctr
C[C@@H]1CCCCO[C@H](CN(C)Cc2ccc(C(=O)O)cc2)[C@H](C)CN([C@H](C)CO)C(=O)c2cc(NC(=O)NC3CCCCC3)ccc2O1	-	.	.	.	.	.	.	.
O=C(Nc1ccccc1)Nc1nnc(-c2ccccc2)o1	.	-	-	-	-	-	.	.
O=C(Nc1c2ccccc2nc2ccccc12)C(Cl)(Cl)Cl	.	-	96.4	62.3	-	-	48.3	-
C[C@@H]1CCCCO[C@H](CN(C)C(=O)Nc2ccc(C(F)(F)F)cc2)[C@@H](C)CN([C@@H](C)CO)C(=O)c2cc(NC(=O)c3ccccc3)ccc2O1	-	.	.	.	.	.	.	.
CCOc1cc(/C=N/Nc2nc3ccccc3[nH]2)cc(Br)c1OCC(=O)N(C)C	?	-	-	-	-	-	.	.
Cn1nnnc1Sc1ncnc2scc(-c3ccc(F)cc3)c12	.	-	96.8	100.0	-	60.3	90.7	53.8
Cc1noc(C)c1NC(=O)N(C)C[C@H]1Oc2c(NS(=O)(=O)c3ccccc3)cccc2C(=O)N([C@@H](C)CO)C[C@H]1C	-	.	.	.	.	.	.	.
CCCCn1c2c(c(=N)c3ccccc31)CCC2	-	-	-	-	-	-	.	.
Cn1c(=O)oc2cc(S(=O)(=O)N3CCc4ccccc43)ccc21	-	-	-	-	-	-	.	.
Cc1cccc(NC(c2ccc(C)s2)c2ccc3ccc(C)nc3c2O)n1 (stereo unspecified)	-	-	-	98	-	-	61	-
COc1ccc(C2Nc3ccc4ccccc4c3-c3c2c(=O)oc2ccccc32)cc1 (stereo unspecified)	-	-	57	79	-	-	-	.
ClCc1nc2ccccc2c2ccccc12	-	-	-	51.7	-	-	-	.
Cc1ccc(COc2cccc(/C=N/NC(=O)c3nnn(-c4nonc4N)c3C)c2)cc1	-	-	77.2	56.3	-	58.7	-	.
CN(C)CC(=O)N1[C@@H]2c3ccc(C4=CCCC4)c(=O)n3C[C@H]1[C@H](CO)[C@H]2C(=O)NCC1CC1	-	.	.	.	.	.	.	.
CC1(C)Cc2c(sc(NC(=O)c3ccc(C(=O)c4ccccc4)cc3)c2C(N)=O)C(C)(C)N1	-	-	82.9	72.8	-	-	57.4	-
CCNC(=O)Nc1ccc2c(c1)C(=O)N(C)[C@H]1CC[C@@H](CC(=O)NCC3CC3)O[C@H]1CO2	-	.	.	.	.	.	.	.
COc1ccc(CNC(=O)Cn2ncn3cccc3c2=O)cc1	.	.	.	-	-	.	.	.
COc1ccc(/C=C\C(=O)O[C@@H]2C(O)C(O[C@@H]3OC(C)[C@H](O[C@@H]4OCC(O[C@H]5O[C@H](CO)[C@@H](O)C(O)C5O)C(O)C4O)C(O)C3O)[C@H](OC(=O)[C@]34CCC(C)(C)C[C@@H]3C3=CCC5[C@@]6(C)CC(O)C(O[C@@H]7OC(CO)C(O)[C@H](O)[C@H]7O)[C@@](C)(C(=O)O)C6CC[C@@]5(C)[C@]3(CO)CC4)O[C@H]2C)cc1 (stereo partly specified)	.	-	50.8	78.7	.	-	58.6	-
COc1cc(/C=C2\SC(=Nc3ccc(O)cc3)NC2=O)cc(OC)c1O	-	-	-	55.9	-	-	41.2	81.1
CC1CCCC(C)N1CCCNC(=O)c1cc2c(s1)-c1ccccc1OC2 (stereo unspecified)	-	-	79.0	61.2	-	-	-	.
COc1ccc(-c2nn(-c3ccccc3)cc2/C=N/Nc2ccc(S(N)(=O)=O)cc2[N+](=O)[O-])cc1OC	-	-66	-	65	-	58	-	.
O=C(O)c1ccc(C=NNC(=O)c2cccc3ccccc23)cc1	-	-	-	.	.	-	.	.
COc1ccc(NC(=O)N(C)C[C@@H]2OCCCC[C@@H](C)Oc3ccc(NC(=O)Nc4ccc5c(c4)OCO5)cc3C(=O)N([C@H](C)CO)C[C@@H]2C)cc1	-	.	.	.	.	.	.	.
CCOC(=O)c1c(-c2ccccc2)csc1NC(=O)c1ccc(S(=O)(=O)N2CC(C)OC(C)C2)cc1 (stereo unspecified)	.	-	-	-	-	-	.	.
CCC(=O)Nc1ccc2c(c1)C(=O)N(C)[C@@H]1CC[C@@H](CC(=O)NCCOC)O[C@@H]1CO2	-	.	.	.	.	.	.	.
SMILES	LGR2 antag	KKLEB cytotox	Peg3 prom inh	Mdm2 MdmX PPI	HSP90 inh	CF NFkB inh	Mdm2 MdmX conf	Full FLuc ctr
C[C@@H]1CCCCO[C@H](CN(C)C(=O)NC2CCCCC2)[C@H](C)CN([C@@H](C)CO)C(=O)c2cc(NC(=O)c3ccccc3)ccc2O1	-	.	.	.	.	.	.	.
CC(=O)N1N=C(c2ccccc2)CC1c1cn(Cc2ccccc2)c2ccccc12 (stereo unspecified)	-	-	-	59	-	-	51	47
COc1ccc(OC)c(Nc2cc(C)nc3ccc(C)cc23)c1	-	-	-	68.4	.	-	58.1	47.7
Cc1ccc(C)c(NC(=O)c2ccccc2NS(=O)(=O)c2cc([N+](=O)[O-])ccc2C)c1	-	-	-	89.5	-	-	93.5	40.2
Cc1cccc(NC(=O)c2onc3c2CCCC3)c1C	.	-	-	-	-	-	.	.
N#Cc1ccccc1S(=O)(=O)N1CCN(c2nc(-c3cccnc3)nc3ccccc23)CC1	-	-	-	54	.	-	47	76
CC(C)(C)c1cc(C(c2cccnc2)N2CCN(CCO)CC2)cc(C(C)(C)C)c1O (stereo unspecified)	-	-	104.4	100.3	-	-	75.7	58.4
CC(=O)Nc1nnc(SCC(=O)c2ccc3c(c2)Cc2ccccc2-3)s1	-	-	-	-	-	-	.	.
Cc1ccc(NC(=S)NCc2ccc3[nH]c4c(c3c2)CCCC4)cc1	-	-	-	72.0	-	-	-	.
O=C(Nc1ccc(Oc2ncnc3cc(Cl)ccc23)nc1)c1cccs1	-	-	-	77.7	-	-	72.6	102.1
CCn1nc(NC(=O)Cc2ccc(OC)cc2)c2cc3cc(C)ccc3nc21	-	-	-	62	-	-	-	.
CC(C)c1ccc(/C=C(\c2nc3ccccc3[nH]2)S(=O)(=O)c2ccccc2)cc1	59	-68	104	100	-	93	100	53
CO[C@H]1CN(C)C(=O)c2ccc(NC(=O)Nc3ccccc3)cc2OC[C@@H](C)N(C(=O)Nc2c(C)noc2C)C[C@@H]1C	-	.	.	.	.	.	.	.
